PubChem BioAssay (EPA / NIEHS)
Calls of active or inactive are those of the source. The calls were made as follows: active = hit-call score of the fitted dose curve at least 0.9, where 1 is the maximum; inactive = score below 0.9.

Read-out: succinate dehydrogenase complex iron sulfur subunit B (SDHB), SDHB (gene 6390)
Assay: LTEA_HepaRG_SDHB: Life Technologies and Expression Analysis (LTEA) Assay for succinate dehydrogenase complex iron sulfur subunit B (SDHB) using HepaRG (AID 2283528)
Conditions: mRNA level, 48 h; actives raise or lower the signal
Method in brief: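 Readout is SDHB transcript level by qRT-PCR, normalised to three housekeeping genes and fitted bidirectionally against 0.5% DMSO vehicle. Human HepaRG cells were treated for 48 h at up to 100 uM.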

Sequence of Signal transducer and activator of transcription 3 (Homo sapiens) (P40763 whole entry, looked up): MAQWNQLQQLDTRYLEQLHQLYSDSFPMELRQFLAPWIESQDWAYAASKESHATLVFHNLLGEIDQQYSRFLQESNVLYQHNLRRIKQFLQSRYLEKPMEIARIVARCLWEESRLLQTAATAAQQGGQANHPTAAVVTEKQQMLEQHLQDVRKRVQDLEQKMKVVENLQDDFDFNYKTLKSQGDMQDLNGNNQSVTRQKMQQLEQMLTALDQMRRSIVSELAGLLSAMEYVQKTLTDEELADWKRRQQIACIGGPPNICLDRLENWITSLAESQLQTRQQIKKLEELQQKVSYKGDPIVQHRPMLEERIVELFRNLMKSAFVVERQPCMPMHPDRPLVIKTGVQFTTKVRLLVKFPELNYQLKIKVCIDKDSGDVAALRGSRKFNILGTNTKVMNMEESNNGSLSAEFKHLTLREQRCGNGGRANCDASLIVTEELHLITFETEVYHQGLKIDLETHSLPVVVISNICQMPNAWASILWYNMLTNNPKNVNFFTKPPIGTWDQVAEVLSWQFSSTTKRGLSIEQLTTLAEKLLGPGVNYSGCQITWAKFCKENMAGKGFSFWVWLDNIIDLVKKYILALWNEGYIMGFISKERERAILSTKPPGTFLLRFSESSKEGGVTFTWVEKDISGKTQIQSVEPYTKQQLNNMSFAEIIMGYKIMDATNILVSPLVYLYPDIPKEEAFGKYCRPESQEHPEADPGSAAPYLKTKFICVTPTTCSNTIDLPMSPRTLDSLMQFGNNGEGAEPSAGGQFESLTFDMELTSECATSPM

Row | SMILES | outcome | AC50
1 | CCOP(=O)(SC(C)CC)N1CCSC1=O (centres undefined) | inactive | –
2 | CCCSP(=O)(OCC)Oc1ccc(Br)cc1Cl (centres undefined) | inactive | –
3 | CSc1nnc(C(C)(C)C)c(=O)n1N | inactive | –
4 | Cc1ccn2nc(S(=O)(=O)Nc3c(F)cccc3F)nc2n1 | inactive | –
5 | CC(C)=CC1C(C(=O)OCN2C(=O)C3=C(CCCC3)C2=O)C1(C)C (centres undefined) | inactive | –
6 | FC(F)C(F)(F)OCC(Cn1cncn1)c1ccc(Cl)cc1Cl (centres undefined) | inactive | –
7 | CC(C1CC1)C(O)(Cn1cncn1)c1ccc(Cl)cc1 (centres undefined) | inactive | –
8 | Cc1cc(C2CC2)nc(Nc2ccccc2)n1 | inactive | –
9 | COc1cccc(C(=O)NN(C(=O)c2cc(C)cc(C)c2)C(C)(C)C)c1C | inactive | –
10 | C[N+]1(C)CCCCC1 | inactive | –
11 | CC[C@H](C)[C@H]1O[C@]2(C=C[C@@H]1C)C[C@@H]1C[C@@H](C/C=C(\C)[C@@H](O[C@H]3C[C@H](OC)[C@@H](O[C@H]4C[C@H](OC)[C@@H](NC)[C@H](C)O4)[C@H](C)O3)[C@@H](C)/C=C/C=C3\CO[C@@H]4[C@H](O)C(C)=C[C@@H](C(=O)O1)[C@]34O)O2 | inactive | –
12 | COP(=O)(OC)C(O)C(Cl)(Cl)Cl (centres undefined) | inactive | –
13 | S=C1NCCN1 | inactive | –
14 | CCNc1nc(Cl)nc(NC(C)(C)C#N)n1 | inactive | –
15 | CON=C(C(=O)OC)c1ccccc1CON=C(C)c1cccc(C(F)(F)F)c1 | inactive | –
16 | CCCCOC(=O)c1ccccc1C(=O)O | inactive | –
17 | Nc1nc(N)nc(NC2CC2)n1 | inactive | –
18 | C[Si](Cn1cncn1)(c1ccc(F)cc1)c1ccc(F)cc1 | inactive | –

Row | SMILES | outcome | AC50
19 | CNC(=O)ON=C(SC)C(=O)N(C)C | inactive | –
20 | COc1cc(OC)nc(Sc2cccc(Cl)c2C(=O)O)n1 | inactive | –
21 | CCC(=O)Nc1ccc(Cl)c(Cl)c1 | inactive | –
22 | CNC(=O)Oc1cccc2c1OC(C)(C)O2 | inactive | –
23 | CCCCOC(=O)[C@@H](C)Oc1ccc(Oc2ccc(C#N)cc2F)cc1 | inactive | –
24 | CC(C)[C@H](C(=O)O[C@H](C#N)c1cccc(Oc2ccccc2)c1)c1ccc(Cl)cc1 | inactive | –
25 | C#CCC1=C(C)C(OC(=O)C2C(C=C(C)C)C2(C)C)CC1=O (centres undefined) | – | 9.87 µM (active)
26 | CCOP(=S)(OCC)Oc1ccc([N+](=O)[O-])cc1 | inactive | –
27 | CN(C)C(=O)Nc1cccc(C(F)(F)F)c1 | inactive | –
28 | CC(COc1ccc(Oc2ccccc2)cc1)Oc1ccccn1 (centres undefined) | inactive | –
29 | CCc1cccc(C)c1N(C(=O)CCl)C(C)COC (centres undefined) | inactive | –
30 | CCC(=NOC/C=C/Cl)C1=C(O)CC(C2CCOCC2)CC1=O (centres undefined) | inactive | –
31 | CCOP(=S)(OCC)SCCSCC | inactive | –
32 | CCC(CC)Nc1c([N+](=O)[O-])cc(C)c(C)c1[N+](=O)[O-] | inactive | –
33 | CN(C)NC(=O)CCC(=O)O | inactive | –
34 | CCOP(=S)(OCC)Oc1cc(C)nc(C(C)C)n1 | inactive | –
35 | CC(Oc1cccc(Cl)c1)C(=O)O (centres undefined) | inactive | –

Read-out: Signal transducer and activator of transcription 3 (Homo sapiens) (UniProt P40763)
Assay: LTEA_HepaRG_STAT3: Life Technologies and Expression Analysis (LTEA) Assay for Signal transducer and activator of transcription (STAT3) using HepaRG (AID 2283529)
Conditions: mRNA level, 48 h; actives raise or lower the signal
Method in brief: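 Differentiated human HepaRG cells in serum-free induction medium were exposed in duplicate for 48 h to eight half-log concentrations up to 100 uM in 0.5% DMSO. STAT3 mRNA was quantified by TaqMan qRT-PCR, normalized to ACTB, GAPDH and POLR2A, and fitted bidirectionally against DMSO.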

Row | SMILES | outcome | AC50
36 | CCOP(=O)(SC(C)CC)N1CCSC1=O (centres undefined) | inactive | –
37 | CCCSP(=O)(OCC)Oc1ccc(Br)cc1Cl (centres undefined) | inactive | –
38 | CSc1nnc(C(C)(C)C)c(=O)n1N | inactive | –
39 | Cc1ccn2nc(S(=O)(=O)Nc3c(F)cccc3F)nc2n1 | inactive | –
40 | CC(C)=CC1C(C(=O)OCN2C(=O)C3=C(CCCC3)C2=O)C1(C)C (centres undefined) | inactive | –
41 | CC(C1CC1)C(O)(Cn1cncn1)c1ccc(Cl)cc1 (centres undefined) | – | 0.389 µM (active)
42 | Cc1cc(C2CC2)nc(Nc2ccccc2)n1 | inactive | –
43 | COc1cccc(C(=O)NN(C(=O)c2cc(C)cc(C)c2)C(C)(C)C)c1C | – | 5.4 µM (active)
44 | C[N+]1(C)CCCCC1 | inactive | –
45 | CC[C@H](C)[C@H]1O[C@]2(C=C[C@@H]1C)C[C@@H]1C[C@@H](C/C=C(\C)[C@@H](O[C@H]3C[C@H](OC)[C@@H](O[C@H]4C[C@H](OC)[C@@H](NC)[C@H](C)O4)[C@H](C)O3)[C@@H](C)/C=C/C=C3\CO[C@@H]4[C@H](O)C(C)=C[C@@H](C(=O)O1)[C@]34O)O2 | – | 11.9 µM (active)
46 | COP(=O)(OC)C(O)C(Cl)(Cl)Cl (centres undefined) | inactive | –
47 | S=C1NCCN1 | inactive | –
48 | CCNc1nc(Cl)nc(NC(C)(C)C#N)n1 | inactive | –
49 | CON=C(C(=O)OC)c1ccccc1CON=C(C)c1cccc(C(F)(F)F)c1 | inactive | –
50 | CCCCOC(=O)c1ccccc1C(=O)O | inactive | –
51 | Nc1nc(N)nc(NC2CC2)n1 | inactive | –
52 | C[Si](Cn1cncn1)(c1ccc(F)cc1)c1ccc(F)cc1 | inactive | –

Row | SMILES | outcome | AC50
53 | CNC(=O)ON=C(SC)C(=O)N(C)C | inactive | –
54 | COc1cc(OC)nc(Sc2cccc(Cl)c2C(=O)O)n1 | inactive | –
55 | CCC(=O)Nc1ccc(Cl)c(Cl)c1 | inactive | –
56 | CNC(=O)Oc1cccc2c1OC(C)(C)O2 | inactive | –
57 | CCCCOC(=O)[C@@H](C)Oc1ccc(Oc2ccc(C#N)cc2F)cc1 | inactive | –
58 | CC(C)[C@H](C(=O)O[C@H](C#N)c1cccc(Oc2ccccc2)c1)c1ccc(Cl)cc1 | inactive | –
59 | C#CCC1=C(C)C(OC(=O)C2C(C=C(C)C)C2(C)C)CC1=O (centres undefined) | inactive | –
60 | CCOP(=S)(OCC)Oc1ccc([N+](=O)[O-])cc1 | inactive | –
61 | CSC1=N[C@@](C)(c2ccccc2)C(=O)N1Nc1ccccc1 | – | 9.92 µM (active)
62 | CN(C)C(=O)Nc1cccc(C(F)(F)F)c1 | inactive | –
63 | CC(COc1ccc(Oc2ccccc2)cc1)Oc1ccccn1 (centres undefined) | inactive | –
64 | CCc1cccc(C)c1N(C(=O)CCl)C(C)COC (centres undefined) | inactive | –
65 | CCC(=NOC/C=C/Cl)C1=C(O)CC(C2CCOCC2)CC1=O (centres undefined) | inactive | –
66 | CCC(CC)Nc1c([N+](=O)[O-])cc(C)c(C)c1[N+](=O)[O-] | inactive | –
67 | CN(C)NC(=O)CCC(=O)O | inactive | –
68 | CCOP(=S)(OCC)Oc1cc(C)nc(C(C)C)n1 | inactive | –
69 | CC(Oc1cccc(Cl)c1)C(=O)O (centres undefined) | inactive | –
